According to the supplement of paper PMC8866396:
± gives the standard deviation of the averaged measurements.

tested on: IL-6-GFP PC-9GR; experiment: cell viability (CCK-8 OD) relative to DMSO control (fraction of control); higher = more viable cells; details: compound concentration: 10 uM; treatment time: 48 h
In short: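 PC-9 and PC-9GR lung cancer cells expressing lentiviral IL-6-GFP were plated at 3000 cells/well in 96-well plates and treated for 48 h with each library compound at a final 10 μM. Viability was determined by CCK-8 absorbance as a ratio of each well's optical density to the vehicle control well.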

Row | Compound | cell viability
1 | O=C(O)CCCN1CCC(OC(c2ccc(Cl)cc2)c2ccccn2)CC1.O=S(=O)(O)c1ccccc1 (configuration not stated) [Bepotastine Besilate] | 0.9937 ± 0.0023
2 | CN(C)CCCOc1nn(Cc2ccccc2)c2ccccc12.Cl [Benzydamine HCl] | 0.996 ± 0.23
3 | CN(C(=O)c1c(O)c2ccccc2n(C)c1=O)c1ccccc1 [Roquinimex] | 0.937 ± 0.35
4 | COc1nc(N)nc2c1ncn2C1OC(CO)C(O)C1O (configuration not stated) [Nelarabine] | 1.12 ± 0.017
5 | Cc1ccc(NC(=O)c2ccc(CN3CCN(C)CC3)cc2)cc1Nc1nc(-c2cccnc2)cs1 [Masitinib (AB1010)] | 0.268 ± 0.05
6 | Cc1cc(S(=O)(=O)[O-])c2c(C)ccc(C(C)C)cc1-2.[Na+] [Sodium gualenate] | 1.45 ± 0.46
7 | Cc1coc2c1C(=O)C(=O)c1c-2ccc2c(C)cccc12 [Tanshinone I] | 1.32 ± 0.097
8 | CCCCCCCCCCCC1=C(O)C(=O)C=C(O)C1=O [Embelin] | 0.858 ± 0.075
9 | O=C(c1ccc(F)c(F)c1Nc1ccc(I)cc1F)N1CC(O)(C2CCCCN2)C1 (configuration not stated) [Cobimetinib (GDC-0973, RG7420)] | 0.7146 ± 0.0029
10 | CC#CCn1c(N2CCCC(N)C2)nc2c1c(=O)n(Cc1nc(C)c3ccccc3n1)c(=O)n2C (configuration not stated) [Linagliptin] | 0.849 ± 0.11
11 | COc1cc2ncnc(Nc3ccc(F)c(Cl)c3)c2cc1OCCCN1CCOCC1.Cl [Gefitinib hydrochloride] | 0.91868 ± 0.00075
12 | CCC1(O)CC2CN(CCc3c([nH]c4ccccc34)C(C(=O)OC)(c3cc4c(cc3OC)N(C=O)C3C(O)(C(=O)OC)C(OC(C)=O)C5(CC)C=CCN6CCC43C65)C2)C1.O=S(=O)(O)O (configuration not stated) [Vincristine sulfate] | 0.587 ± 0.086
